Screening results: PubChem BioAssay, several laboratories
Shown are actives, neighbours in structure and some others; about 4.6% of the full set was active somewhere.
ADAM10 inh – ADAM10 inhibition, QFRET primary screen; O14672; recombinant ADAM10, EDANS/DABCYL FRET peptide cleavage, 3 h; inhibition, % at 7 µM; hit rate 0.62% among 370,000;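 active = inhibition above a per-campaign cutoff equal to the mean of compounds falling between control-based bounds plus 3 SD, cut at about 20% in these data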;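 note: 0% = DMSO wells while the 100% control is not disclosed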
proKLK7 act – activates the human kallikrein-7 zymogen; hit rate 0.9% among 370,000; purified proKLK7, EDANS-DABCYL substrate fluorescence; 100% is mature enzyme control, 0% vehicle; P49862; AID 652039; activation, % at 7 µM;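 active = activation above the mean of all tested compounds plus 3 SD, computed per campaign excluding outliers beyond control limits, cut at about 13% in these data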
Target sequence (P49862 whole entry, looked up): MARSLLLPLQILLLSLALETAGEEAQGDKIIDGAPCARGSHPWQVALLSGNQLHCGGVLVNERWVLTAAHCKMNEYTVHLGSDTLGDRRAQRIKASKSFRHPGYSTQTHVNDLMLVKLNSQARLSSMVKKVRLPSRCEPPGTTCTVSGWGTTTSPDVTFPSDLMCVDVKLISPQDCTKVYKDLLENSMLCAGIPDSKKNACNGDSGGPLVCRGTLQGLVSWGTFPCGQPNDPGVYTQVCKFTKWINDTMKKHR
FAS TE block – FAS thioesterase (human) inhibition | P49327 | AID 602261 | recombinant FAS-TE, OMFH fluorogenic substrate, fluorescence endpoint | inhibition, % at 15 µM | hit rate 0.67% among 360,000;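 active = compounds whose normalised, plate-corrected inhibition of enzyme fluorescence in the single-dose primary screen is 50% or more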;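 note: 0% = DMSO with enzyme and 100% = substrate without enzyme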
ADAM17 inh – ADAM17 inhibition, QFRET primary screen; hit rate 0.83% among 370,000; inhibition, % at 6.95 µM; recombinant ADAM17, EDANS/DABCYL FRET peptide cleavage; P78536;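 active = inhibition above the mean of compounds lying between control limits plus 3 SD, set per campaign, cut at about 8.5% in these data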;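 note: 0% = DMSO-only wells as the low control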
NR3A LBD binder – modulates the human NR3A ligand-binding domain; NR3A LBD differential scanning fluorimetry, Tm shift; 0% = protein alone, 100% = glycine-bound protein; Tm shift relative to glycine control, % at 25 µM; hit rate 2.5% among 340,000; AID 1259313;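 active = melting temperature shift of at least 10% of the positive control shift, at one fixed dose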
FAS-TE inh conf – confirmation of human fatty acid synthase thioesterase inhibitors | shares compounds with FAS TE block | recombinant FAS-TE, OMFH fluorogenic substrate, fluorescence | inhibition, % at 15 µM | hit rate 45% among 2,300 | AID 624325;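 active = compounds inhibiting the enzyme by at least 50% at 15 µM in any one of the replicates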;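 note: 0% = enzyme with DMSO only and 100% = wells lacking enzyme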
* marks the source's active call; other numbers are inactive results.

CC1CCc2nc(NC(=O)CN3CCN(c4ccc(F)cc4)CC3)sc2C1 (stereo unspecified) was read as ADAM10 inh 12.7, proKLK7 act 0.3, FAS TE block 85.1*, ADAM17 inh 6.0, NR3A LBD binder -13.2 and FAS-TE inh conf 78.5*.
For Cc1ccccc1C(=O)Nc1nc2c(C)csc2c(=O)s1 the results were ADAM10 inh -16.0, proKLK7 act -0.1, FAS TE block 51.0*, ADAM17 inh -3.5, NR3A LBD binder 2.0 and FAS-TE inh conf 26.9.
`Cc1ccc(NC(=O)CSc2nnc(-c3cccnc3)n2Cc2ccco2)cc1C` gave ADAM10 inh -5.5, proKLK7 act -0.1 and ADAM17 inh -2.6.
`COC(=O)c1cc2c(c3c4ccccc4n(S(=O)(=O)c4ccc(OC)cc4)c13)C(=O)N(Cc1ccc(C(F)(F)F)cc1)C2` gave ADAM10 inh -1.3, proKLK7 act 0.3 and ADAM17 inh 1.9.
For O=C(Cn1cc([N+](=O)[O-])ccc1=O)NCc1ccc(Cl)cc1Cl the results were ADAM10 inh -3.1, proKLK7 act -0.4, FAS TE block 56.1*, ADAM17 inh 2.9, NR3A LBD binder 0.9 and FAS-TE inh conf 54.8*.
Screening Cn1cc(C(=O)Nc2ccc(F)c(Cl)c2)cn1 returned ADAM10 inh 1.7, proKLK7 act 0.3, FAS TE block -5.3, ADAM17 inh 1.0 and NR3A LBD binder 1.6.
`CC(=O)NNc1nc(-c2ccccc2)cs1` gave ADAM10 inh -7.9, proKLK7 act -1.3, FAS TE block 69.6*, ADAM17 inh -0.9, NR3A LBD binder -4.2 and FAS-TE inh conf 54.8*.
CCc1ccc(C2(O)CC(C(F)(F)F)=NN2C(=O)Cc2ccc([N+](=O)[O-])cc2)cc1 (stereo unspecified) was read as ADAM10 inh 3.8, proKLK7 act -0.3, FAS TE block 52.1*, ADAM17 inh -1.0, NR3A LBD binder -7.7 and FAS-TE inh conf 17.5.
`CC1CCN(C(=O)c2[nH]cnc2C(=O)Nc2ccc(Cl)cc2)CC1` gave ADAM10 inh 1.9, proKLK7 act 0.5, FAS TE block 53.7*, ADAM17 inh -2.6, NR3A LBD binder -8.6 and FAS-TE inh conf 49.2.
For COc1ccccc1[C@@H]1C(c2ccccc2)=NN(c2ccc(Br)cc2)[C@H]1C(=O)N1CCOC1=O the results were ADAM10 inh inactive, proKLK7 act -47.7, FAS TE block 73.6*, ADAM17 inh -140.4, NR3A LBD binder -7.9 and FAS-TE inh conf 13.2.
`O=C(NNS(=O)(=O)c1ccc([N+](=O)[O-])cc1)c1ccc([N+](=O)[O-])cc1` gave ADAM10 inh 2.5, proKLK7 act 0.0, FAS TE block 73.6*, ADAM17 inh -2.8, NR3A LBD binder 1.4 and FAS-TE inh conf 77.1*.
`c1ccc(Cn2c(SC3CCCCC3)nnc2-c2cccnc2)cc1` gave ADAM10 inh 1.2, proKLK7 act 0.1 and ADAM17 inh -2.6.
COc1ccc(S(=O)(=O)N(C)C[C@H]2Oc3c(NC(=O)Nc4ccc(C(F)(F)F)cc4)cccc3C(=O)N([C@H](C)CO)C[C@@H]2C)cc1 was read as FAS TE block 61.4*, NR3A LBD binder 11.4* and FAS-TE inh conf 45.1.
C/C(=N\NC(=S)NCCc1ccccc1)c1ccc(Cl)cc1Cl was read as ADAM10 inh 7.8, proKLK7 act -0.1, FAS TE block 27.1, ADAM17 inh 0.6 and NR3A LBD binder -2.2.
Screening O=C(CCc1ccccc1)N[C@H]1[C@@H](OC(=O)c2cccnc2)CCC[C@]12C(=O)N(Cc1ccccc1)c1ccccc12 returned ADAM10 inh -3.3, proKLK7 act 1.1 and ADAM17 inh 2.4.
